{"source": "PubChem BioAssay AID493034", "about": "(The Scripps Research Institute Molecular Screening Center, 2011)", "note": "Screen size: about 2,400 compounds; about 2,200 (92%) were called active. So high a share suggests a set chosen from earlier hits. The list shows a part of the results. Values without a mark were called inactive.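 The calls were made as follows: active = mean inhibition over triplicate runs exceeds the cutoff derived for the earlier primary screen (cut at about 25% in these data); inactive = the rest.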"}
{"target": "Platelet-activating factor acetylhydrolase IB subunit alpha2 (Homo sapiens) (UniProt P68402)", "sequence (P68402 whole entry, looked up)": "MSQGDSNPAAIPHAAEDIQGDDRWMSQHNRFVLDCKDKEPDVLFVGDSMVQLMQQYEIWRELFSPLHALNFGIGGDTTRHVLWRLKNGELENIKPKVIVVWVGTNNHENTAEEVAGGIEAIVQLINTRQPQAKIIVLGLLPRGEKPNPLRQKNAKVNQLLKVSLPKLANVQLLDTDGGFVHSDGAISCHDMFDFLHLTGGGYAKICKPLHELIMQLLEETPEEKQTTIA", "test": "inhibition of human PAFAH1B2 catalytic subunit – biochemical, fluorescence polarization, FP-rhodamine probe, triplicate, confirmation (AID 493034);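 also: 0% = enzyme with DMSO and 100% = wells lacking PAFAH1B2 protein; inhibitors lower polarization by leaving the probe unbound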", "settings": "recombinant PAFAH1B2, FP-rhodamine probe fluorescence polarization; at 3.39 µM; hits give high values"}
{"compound": "Cc1ccc(S(=O)(=O)N2[C@@H](c3ccccc3)C(C(=O)O)=CC[C@H]2c2cccc(C)c2)cc1", "inhibition": "21.1%"}
{"compound": "O=c1[nH]c(CSc2nc3ccccc3s2)nc2ccccc12", "inhibition": "16.8%"}
{"compound": "O/N=C/c1ccc2ccccc2c1", "inhibition": "43.9% (active)"}
{"compound": "Cc1ccc(-c2csc(NCCn3c(C)nc4cc(C(F)(F)F)ccc43)n2)cc1", "inhibition": "23.5%"}
{"compound": "COc1ccc(NC(=O)O/N=C/c2ccc(Br)cc2)cc1", "inhibition": "7.26%"}
{"compound": "CC(CCc1ccccc1)NC(=O)COC(=O)C12CC3CC(CC(Br)(C3)C1)C2", "note": "(stereo not drawn)", "inhibition": "38.2% (active)"}
{"compound": "Cc1nc(-c2cccc(S(=O)(=O)N3CCC(C)CC3)c2)cs1", "inhibition": "23.7%"}
{"compound": "COc1cc(C=O)ccc1OCCSc1ccc(C)cc1", "inhibition": "23%"}
{"compound": "O=C1OC[C@H]2CCCN2C(=O)[C@@H](CC(=O)N(CCO)Cc2ccccc2)C/C=C\\C[C@@H]1Cc1ccc(F)cc1", "inhibition": "27.5% (active)"}
{"compound": "CN(C)C(=O)NC1CCCCCCCCCCC1", "inhibition": "22.7%"}
{"compound": "NC1=NC(=O)/C(=C/c2cn(CCC(=O)O)nc2-c2ccc(F)cc2)S1", "inhibition": "38.2% (active)"}
{"compound": "O=C1NC[C@@H](c2ccccc2)OC(=O)[C@H](Cc2ccc(F)cc2)CC/C=C/C[C@H]1CC(=O)N(CCO)Cc1ccccc1", "inhibition": "52.6% (active)"}
{"compound": "CCOc1cc(Br)cc(C(c2c(C(=O)O)[nH]c3ccccc23)c2c(C(=O)O)[nH]c3ccccc23)c1O", "inhibition": "62.7% (active)"}
{"compound": "CCC(C)c1c(N)n(S(=O)(=O)c2ccc(C)cc2)oc1=O", "note": "(stereo not drawn)", "inhibition": "23.5%"}
{"compound": "CC(C)c1ccc(C(C)NCCS(=O)(=O)c2ccc(Cl)cc2)cc1", "note": "(stereo not drawn)", "inhibition": "18.1%"}
{"compound": "O=C(O)CN1C(=O)C2C3CC(C2C1=O)C1C(c2ccccc2)c2sc(=O)[nH]c2SC31", "note": "(stereo not drawn)", "inhibition": "59.3% (active)"}
{"compound": "C=CC[C@H](CC(=O)N(CCO)Cc1ccccc1)C(=O)N[C@H](COC(=O)[C@@H](CC=C)Cc1ccc(F)cc1)Cc1ccccc1", "inhibition": "58% (active)"}
{"compound": "CC(=O)C[C@@H](O)CC(=O)[C@H]1OC(=O)CCCCCCCCc2ccccc21", "inhibition": "43.6% (active)"}
{"compound": "O=C(O)CN1C(=O)C2C3CC(C2C1=O)C1C(c2ccc(Cl)cc2)c2sc(=O)[nH]c2SC31", "note": "(stereo not drawn)", "inhibition": "37.1% (active)"}
{"compound": "CC(C)CCNC(=O)Cc1c(C(=O)O)[nH]c2ccc(Cl)cc12", "inhibition": "43.9% (active)"}
{"compound": "O=C(NCCSc1ncc(-c2ccc(F)cc2)[nH]1)c1ccc2c(c1)OCO2", "inhibition": "20.8%"}
{"compound": "COc1cc(/C=C2\\SC(=S)N(CCCCC(=O)O)C2=O)ccc1OS(=O)(=O)c1ccc(C)cc1", "inhibition": "30.5% (active)"}
{"compound": "O=C(COc1ccc(Cl)cc1)NC1=NN(c2ccccc2)C(=O)C1", "inhibition": "67.5% (active)"}
